The text below walks through data of the supplement of paper PMC7866885, “A novel bicyclic 2,4-diaminopyrimidine inhibitor of Streptococcus suis dihydrofolate reductase” (PeerJ, 2021).

SMILES strings stand for the structures. ± gives the standard deviation.

The test system of this assay is Streptococcus suis P1/7. Kind of assay: percent growth relative to DMSO control; higher = less growth inhibition. As to conditions: 10 µM; incubation time 18 h. The protocol:
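CLSI broth microdilution: 5x10^4 CFU of Streptococcus suis (strain P1/7 or HE06) incubated with 10 µM Pathogen Box compound in cation-adjusted Mueller Hinton broth, 37 °C, 5% CO2, 18 h. Growth read as OD600 and expressed as percent of the DMSO-treated control (100%); mean ± SD of three independent experiments.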
Take `c1ccc(-c2[nH]c3ccccc3c2C(c2ccccn2)N2CCCC2)cc1` (stereo not given): the percent growth is 108 ± 23%.

On to `CS(=O)(=O)N1CCC(Cn2nc(Cc3cccc4ccccc34)c3c(N)ncnc32)CC1`, for which the percent growth came out at 65.7 ± 20%.

Compound `CCCn1nnc(NC(=O)COc2ccc(C3CCCCC3)cc2)n1` displayed a percent growth of 85.9 ± 12%.

For the compound `CNC1C(OC2C(OC3C(O)C(O)C(NC(=N)N)C(O)C3NC(=N)N)OC(C)C2(O)C=O)OC(CO)C(O)C1O` (stereo not given), the percent growth is 86.1 ± 18%.

In turn, `O=C1N(Cc2cc3ccccc3s2)CC2CN(Cc3ccccc3)CCN12` (stereo not given) gave a percent growth of 83.1 ± 18%.

In turn, `CCOc1ccc(-c2nc(CNCCc3ccc(F)cc3)cs2)cc1` returned a percent growth of 29.5 ± 51%.

The compound `COc1cccc(-n2nnnc2S(C)(=O)=O)c1` displayed a percent growth of 67.1 ± 23%.

As for `O=C(Nc1nc(-c2ccccn2)cs1)c1cncn1-c1ccccc1`, the percent growth was determined as 5.15 ± 6.6%.

As for `Clc1cccc(CO[C@H]2CCc3ccccc3[C@@H]2n2ccnn2)c1`, the percent growth is 95.9 ± 18%.

In the case of `N=C(N)c1ccc(OCCCCCOc2ccc(C(=N)N)cc2)cc1`, the percent growth turned out to be 37.1 ± 32%.

Turning to `O=C(c1ccc(NCCO)cc1)C1C[C@H]1c1ccc(Cl)cc1` (stereo not given in full), the percent growth was 67 ± 24%.

Regarding `CC(C)(CN)c1nc(-c2ccc(Cl)c(O)c2)c(-c2ccnc(N)n2)[nH]1`, the percent growth is 79.2 ± 20%.

Compound `CC1CS(=O)(=O)CCN1/N=C/c1ccc([N+](=O)[O-])o1` (stereo not given) yielded a percent growth of 85.1 ± 16%.

As to `NCCC(O)C(=O)N[C@@H]1C[C@H](N)[C@@H](OC2O[C@H](CN)[C@@H](O)[C@H](O)[C@H]2O)[C@H](O)C1OC1O[C@H](CO)[C@@H](O)[C@H](N)[C@H]1O` (stereo not given in full), the percent growth was 87.5 ± 38%.

For `Nc1ccc(C(=O)Nc2ccc(-c3nc4ccccc4o3)cc2)cc1`, the percent growth was found to be 92.6 ± 17%.

On to `COc1ccc(C(=N)N)cc1-c1cn(-c2ccc(C(=N)N)cc2)nn1`, for which the percent growth came out at 75.7 ± 2.9%.

The compound `CNC(=O)c1cc(S(=O)(=O)N2CCN(c3ccccn3)CC2)cs1` yielded a percent growth of 129 ± 58%.

The compound `O=C(NCCc1ccccc1)c1cc(-c2cccnc2)cnc1NCC1CC1` displayed a percent growth of 59.7 ± 23%.

For the compound `COc1ccc(N(CCc2cccc(C)n2)C(=O)C2CCCCC2)cc1`, the percent growth came out at 105 ± 28%.

In the case of `COc1ccc(C2=NN(C3CCCCCC3)C(=O)[C@@H]3CC=CC[C@H]23)cc1OCCCCOc1ccc(-c2nn[nH]n2)cc1`, the percent growth came out at 0.12 ± 0.21%.

Compound `COc1cccc2c(C)nc(N=C(N)N)nc12` returned a percent growth of 66.8 ± 52%.

For `COc1cc(C2=NCCN2)ccc1-c1cn(-c2cccc(C3=NCCN3)c2)nn1`, the percent growth was determined as 73 ± 4.1%.

For `CC(C)(C(=O)Nc1ccc(F)cc1)n1cc(-c2ccccc2F)cn1`, the percent growth worked out at 84.1 ± 6.1%.

Regarding `COc1ccccc1CNC(=O)c1cc(C2CC2)nc2c1cnn2C(C)C`, the percent growth amounted to 83.8 ± 45%.

In the case of `CN1CCCN(C(c2ccccc2)c2ccc(Cl)cc2)CC1` (stereo not given), the percent growth was determined as 85.4 ± 14%.

In turn, `O=C(C1CCCCC1)N1CC(=O)N2CCc3ccccc3C2C1` (stereo not given) had a percent growth of 102 ± 18%.

The compound `CCCNC(=O)N1CCC2(CC1)CC(=O)c1cc(C)ccc1O2` came in with a percent growth of 61.5 ± 9.9%.

As to `CS(=O)(=O)c1cccc(-c2cnc3[nH]cc(-c4ccc(CCC(=O)O)cc4)c3c2)c1`, the percent growth was found to be 52.9 ± 34%.

Consider `CC(C)C(NC(=O)Cc1cccc2ccccc12)C(=O)Nc1cccc(C#N)c1` (stereo not given), for which the percent growth came out at 158 ± 100%.

The compound `O=C(NC1CCN(c2ccnc3ccccc23)C1)c1cccc(C(F)(F)F)c1` (stereo not given) returned a percent growth of 81.5 ± 25%.

As for `O=C(NC1CC1)c1ccc(N2CCC(Cc3ccccc3)CC2)nc1`, the percent growth amounted to 108 ± 16%.

Regarding `N#CCN(CCCCN1CCN(c2ccc(F)cc2)CC1)C(=O)OCc1ccccc1`, the percent growth was 75.8 ± 19%.

Consider `Nc1nc(N)c2c3c(sc2n1)CN(Cc1ccccc1)CC3`, for which the percent growth was determined as 87.8 ± 9.9%.

Turning to `CC1(COc2ccc(N3CCC(Oc4ccc(OC(F)(F)F)cc4)CC3)cc2)Cn2cc([N+](=O)[O-])nc2O1` (stereo not given), the percent growth came out at 114 ± 61%.

In turn, `CCOc1ccc2cc(-c3nn(CC4CCN(C)CC4)c4ncnc(N)c34)ccc2c1` showed a percent growth of 99.3 ± 11%.

In the case of `O=C(Nc1ccc(N2CCNCC2)cc1)c1ccn2ncc(-c3cccc(Cl)c3)c2n1`, the percent growth worked out at 75.2 ± 22%.

For `COc1cncc(-c2cncc(N3CCN(c4ccncc4)CC3)n2)c1`, the percent growth came out at 64.3 ± 15%.

In turn, `CNC(=O)c1nn(C)c2c1C(C)(C)Cc1cnc(Nc3ccc(N4CCN(C)CC4)cc3)nc1-2` showed a percent growth of 92.6 ± 19%.

In turn, `CCCCc1ccc(C(=O)Nc2nccc3ccccc23)nc1` came in with a percent growth of 13.4 ± 21%.

The compound `COc1cc(OC)cc(C(=O)NCC2Cc3cc(Cl)cc(-c4ccncc4)c3O2)c1` (stereo not given) registered a percent growth of 65.4 ± 25%.
